# Pf apPOL block = Pf-apPOL DNA polymerase inhibition. AID 1794808. Recombinant Pf-apPOL, molecular beacon fluorescence, 1.5 h. inhibition, % at 10 µM. 210,000 compounds, 0.25% hits
# mHTT-CaM PPI inh = inhibitors of human mutant huntingtin-calmodulin interaction; inhibition, % at 15 µM; AlphaScreen His-mHTT/GST-CaM binding, luminescence; 190,000 compounds, 3.6% hits; P42858;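 further: 0% = both proteins with DMSO and 100% = one protein alone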
# An asterisk follows results filed as active. A selection: hits, their analogues and other compounds. The true share with any hit is near 3.5%. No stated cut-off is given here; in the data, active means inhibition above about 50%; inactive means the rest.
SMILES,Pf apPOL block,mHTT-CaM PPI inh
COc1ccccc1CNC(=O)c1ccc2[nH]c3c(c2c1)CN(C(C)=O)CC3,-1.5,27.7
O=C(O)c1cc(Br)cc2c1NC(c1ccc(F)cc1)C1CC=CC21 (stereo unspecified),8.1,95.0*
COc1ccc(C2CC3(C)CC(=O)C2C(C#N)(C#N)C3(C#N)C#N)cc1 (stereo unspecified),-8.6,79.0*
O=C(NC(Nc1cccc(Cl)c1)C(Cl)(Cl)Cl)c1cccc([N+](=O)[O-])c1 (stereo unspecified),2.9,95.0*
CNC(=O)C1CN(S(=O)(=O)c2cccc(F)c2)CC12CCCC2 (stereo unspecified),-3.2,-8.4
Oc1ccc(Br)c2c1NC(c1ccc(Cl)cc1)C1CC=CC21 (stereo unspecified),-1.3,100.0*
N#C/C(=C\c1cccc(Br)c1)c1nn(CCO)c(N)c1C#N,-5.3,2.7
COc1ccc(C=C2Oc3cc(OCC(=O)OCc4ccccc4)ccc3C2=O)cc1OC,-7.3,-3.3
COCCCNc1oc(-c2ccccc2Cl)nc1S(=O)(=O)c1ccccc1,-4.2,3.0
CC1CC(C)CN(S(=O)(=O)c2ccc(C(=O)Nc3nnc(-c4ccccc4Cl)o3)cc2)C1 (stereo unspecified),-10.8,3.0
COc1ccc(OC)c(NC(=O)N2CC(C)Oc3ccc(C)cc32)c1 (stereo unspecified),-16.2,62.3*
CCOc1ccc(CCNC(=O)Cn2nnc(-c3ccc(OC)cc3)n2)cc1OCC,-4.8,76.0*
O=[N+]([O-])c1ccc(C2Nc3c(O)ccc(Br)c3C3C=CCC32)cc1 (stereo unspecified),-9.9,100.0*
O=C(NCc1ccccc1Cl)c1cccn2c(=O)c3ccc(Cl)cc3nc12,-4.3,12.0
Cc1nn(C(=O)c2cccs2)c(C)c1Sc1ccc(Br)cc1,-4.4,4.0
COc1ccc(C(=O)Nc2ccc(S(=O)(=O)Nc3cc(OC)nc(OC)n3)cc2)cc1,2.2,23.0
O=[N+]([O-])c1ccccc1OCC(O)CN1CCN(c2cccc(Cl)c2)CC1 (stereo unspecified),-13.2,22.7
O=C(O)c1cccc(N2N=C(C(F)(F)F)/C(=C/c3ccc(-c4ccccc4[N+](=O)[O-])o3)C2=O)c1,3.6,37.0
Cc1ccc([C@H]2C[C@@H](O)[C@H](n3cc(COC(=O)c4ccccc4)nn3)CN2Cc2cccs2)cc1,2.5,0.7
O=C1CSC(c2ccc(F)cc2)N1Cc1ccccc1 (stereo unspecified),-0.1,-5.0
CC(C)OCCCNC(=O)C1CCN(c2nc3ccccc3o2)CC1,-16.0,15.0
Cc1ccccc1C(=O)N1CCCC(c2ccnc(Nc3cccc(F)c3)n2)C1 (stereo unspecified),-2.0,99.5*
C=CCNC(=O)COc1ccc(Cl)cc1Cl,7.0,-10.7
O=C(c1ccc(F)cc1F)N1CCN(c2ccc(-c3cccnc3)nn2)CC1,-7.3,3.8
Cc1nn(CCCC(=O)Nc2sc3c(c2C(N)=O)CCC(C)C3)c(C)c1[N+](=O)[O-] (stereo unspecified),-6.4,-2.0
SMILES,Pf apPOL block,mHTT-CaM PPI inh
COCCn1cc2c3c(cccc31)CN(C(=O)c1ccccn1)CC2,-5.8,24.3
CCN(C(=O)Cc1ccc(F)cc1)c1ccccc1,-0.3,-5.2
COc1ccc(-c2cc(C(F)(F)F)n3nc(C(=O)NCc4cccs4)cc3n2)cc1OC,-5.8,-8.0
N#Cc1c(N)nc(SCC(=O)c2ccc(O)c(O)c2)c(C#N)c1-c1cccc(Cl)c1,3.5,85.0*
CCc1nc(-n2cccc2)sc1C(=O)Nc1ccccc1F,-2.6,-9.1
N#CC1=C(N)C(C#N)(C#N)C(c2ccc(Cl)cc2Cl)C2CCCC=C12 (stereo unspecified),2.3,49.0
COc1cccc(C(=O)NC(c2ccc(OC)c(OC)c2)c2cc(Cl)c3cccnc3c2O)c1 (stereo unspecified),-5.5,52.0*
Cc1cc(C)c(-c2noc(C)n2)c(NC(=O)c2ccc(C(C)C)cc2)n1,-2.8,0.4
CCCn1cc2c3c(cccc31)CN(C(=O)CC(C)(C)C)CC2,-3.1,17.0
O=c1[nH]c(N2CCN(Cc3ccccc3)CC2)nc2c(-c3ccccc3)csc12,-9.3,24.7
O=C(NCc1ccccn1)c1cccc(N2CCNC(c3ccccc3)C2)n1 (stereo unspecified),-20.2,85.4*
COc1ccccc1-c1ccc2oc(C3CCCN3C(=O)C(C)C)nc2c1 (stereo unspecified),0.1,46.6
O=C(NCc1ccc(F)cc1Cl)C1CCN(c2nccnc2Oc2ccccc2)CC1,-0.6,0.6
Clc1nc(NCCN2CCOCC2)nc(Nc2ccc(I)cc2)n1,-1.3,4.0
CS(=O)(=O)N1CCN(C(=O)c2coc(NC(=O)c3ccccc3)n2)CC1,-1.6,-8.7
COc1ccc(-c2cc3c(c4c2ccn4C)C2CCC3C2)cc1F (stereo unspecified),-2.9,46.6
Cn1c(SCC(=O)n2c3c(c4ccccc42)CCCC3)nnc1-c1ccc(N)cc1,-3.2,16.1
CCOC(=O)CNC(=O)C1CCCc2c1[nH]c1ccc(Cl)cc21 (stereo unspecified),0.8,100.0*
O=Cc1ccc(-c2cc(C(=O)O)ccc2Cl)o1,-7.5,-0.8
COc1ccc(C(=O)N2CCc3cn(C)c4cccc(c34)C2)c(C)c1,-2.1,30.0
Cc1ccc(NCc2ccc(Cl)nc2)c(NCc2ccc(Cl)nc2)c1,-3.6,54.0*
O=c1oc2cc3occ(-c4ccc5c(c4)OCO5)c3cc2c2c1CCCC2,2.2,20.0
COc1ccc(-n2nc(C(=O)N3CCC(C)CC3)c3ccccc3c2=O)c(OC)c1,51.4*,0.0
Cc1ccc(C(=O)N2CCN(c3nc(CN4CCOCC4)cs3)CC2)cc1C,2.7,9.4
Nc1ccc(Nc2ccc([N+](=O)[O-])cc2S(=O)(=O)O)cc1,-3.2,51.5*
SMILES,Pf apPOL block,mHTT-CaM PPI inh
COc1ccc2nc(-c3ccc(NS(=O)(=O)c4ccccc4C(F)(F)F)cc3)cn2n1,-8.4,13.3
Cc1ccc(C)c(NC(=O)COc2ccccc2Br)c1,-11.9,-7.7
O=C(Nc1cccc(Cl)c1)c1ccc(F)c(S(=O)(=O)NCc2cccs2)c1,-6.5,8.0
COc1ccc(CC(=O)Nc2nnc(C3CC(=O)N(c4ccc(OC)cc4)C3)o2)cc1 (stereo unspecified),-3.7,15.4
CC1(C)CC(=O)C2=C(C1)OC1=C(C(=O)CC(C)(C)C1)C2c1ccccc1OCc1ccc(Cl)cc1Cl,-1.4,1.8
CC1(C)OC(=O)C(=Cc2ccc(Br)o2)C(=O)O1,2.7,18.0
COc1ccccc1NC(=O)c1ccc(F)cc1,-1.7,-6.2
COc1cc(NC(=O)N2CC3CCCN3c3ccccc32)cc(OC)c1OC (stereo unspecified),3.8,62.5*
N#CC1=C(N)OC2=C(C(=O)CC(c3ccccc3)C2)C1c1ccccc1F (stereo unspecified),-8.6,14.2
COc1ccc(-c2c(C#N)c(N)nc(SCC(=O)c3ccc(O)c(O)c3)c2C#N)cc1,-5.6,99.0*
Cc1ccc(OCC(=O)N2CCC(c3nc(C4CC4)n[nH]3)CC2)cc1,-3.0,-0.1
CN1CCN(C(=O)CN(C)S(=O)(=O)c2ccc(Cl)cc2)CC1,7.6,-3.7
Clc1ccccc1C1NCCc2c1[nH]c1ccccc21 (stereo unspecified),-6.2,21.8
COc1ccc(Cl)cc1S(=O)(=O)NCC(c1ccc2c(c1)CCN2C)N(C)C (stereo unspecified),-10.4,68.9*
CN(C)CCNC(=O)COc1ccc(C23CC4CC(CC(C4)C2)C3)cc1,-3.1,95.4*

# From PubChem
